Screening data (PubChem BioAssay)
HepG2 tox-1: counter-screen for TGF-b inhibitors: cytotoxicity in HepG2 cells. HepG2 CAGA-GFP viability, ATP luminescence, 18 h. Potency, µM (highest dose often 46.1 µM), inactives show at the top dose activity change, negative = cytotoxicity, hits mostly cytotoxic. 0.76% of 410,000 active
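CellTiter-Glo luminescence gave cytotoxicity after 18 hours at 37 degrees C. The cells were HepG2 CAGA-GFP in 1% FBS DMEM, stimulated with 500 pg/mL TGF-beta after compound addition. %Activity was normalised to no-cell wells (complete cell-killing) and DMSO (no toxicity), and curves were fitted and classified.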
KB-3-1 tox: kills parental KB-3-1 adenocarcinoma cells | KB-3-1 viability, CellTiter-Glo ATP luminescence, 72 h | Potency, µM (top dose mostly 46.1 µM), hits mostly cytotoxic | 1.4% of 400,000 active | AID 1347075; note: % is set by controls: 0 for no effect and ±100 for the full control effect; nearly all actives have a fitted effect of over 60% in size
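Parental KB-3-1 adenocarcinoma cells in phenol-red-free DMEM with 10% FBS were pin-treated with compounds at several concentrations, incubated 72 h at 37 °C, and viability read by CellTiter-Glo luminescence; concentration-effect curves were fitted after normalization.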
ATXN2 expr inh: reduces ATXN2 reporter expression in HEK-293 cells; HEK-293 ATXN2-luciferase reporter, luminescence, 24 h; AID 1745845; Potency, µM (titrated, usually from 57 µM), without a hit: at the highest dose activity change, negative = inhibition, most hits filed as inhibitors; 0.72% of 360,000 active; note: % is set by controls: 0 for no effect and ±100 for the full control effect; nearly all actives have a fitted effect of over 55% in size
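ATXN2-luciferase reporter cells (luciferase flanked by upstream and downstream ATXN2 gene portions) were treated 24 h at 37 °C with compounds at up to 57 uM. SteadyGlo luminescence gave expression; GF-AFC fluorescence gave viability.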
S2 tox: cell viability loss in ATXN counter-screen; S2 cells (HEK-293 line with an ATXN2-luciferase reporter) viability, CellTiter-Fluor protease fluorescence, 24 h; Potency, µM (top dose mostly 56.7 µM), actives largely listed as cytotoxic; 0.49% of 400,000 active; AID 651635; note: nearly all actives have a fitted effect of over 40% in size
TGFb inhibitor: blocks TGF-b signaling | HepG2 CAGA-GFP TGF-b/SMAD3 reporter, GFP fluorescence, 18 h; TGF-beta stimulated, 500 pg/mL final | Potency, µM (highest dose often 46.1 µM), for the others: at the top dose activity, negative = inhibition, most hits filed as inhibitors | 1.2% of 410,000 active; note: % is set by controls: 0 for no effect and ±100 for the full control effect; nearly all actives have a fitted effect of over 65% in size
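Using HEPG2 CAGA-GFP reporter cells at 1000 cells/well, we pinned test compounds, stimulated with recombinant TGF-beta (500 pg/mL final) and measured total well GFP after 18 h.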
KB-V1 MDR tox: kills drug-selected multidrug resistant KB-V1 cells | KB-V1 MDR cells viability, CellTiter-Glo, 72 h | Potency, µM (series often up to 46.1 µM), usual class: cytotoxic | 3.4% of 400,000 active | AID 1347076; note: % is set by controls: 0 for no effect and ±100 for the full control effect; nearly all actives have a fitted effect of over 60% in size
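Compound-treated KB-V1 multidrug-resistant cells, 72 h, 37 degrees C; viability by CellTiter-Glo. Fitted qHTS curves give the values.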
TGFb CAGA inh: confirmation of TGF-b signaling inhibitors in HepG2 reporter cells | HepG2 CAGA-GFP TGF-b reporter, GFP fluorescence, 18 h; cells stimulated with TGF-beta, 500 pg/mL | AID 720534 | shares compounds with TGFb inhibitor | Potency, µM (titrated, usually from 46.1 µM), for inactives: at the highest dose activity, negative = inhibition, hits mostly inhibitors | 63% of 1,600 active; note: % is set by controls: 0 for no effect and ±100 for the full control effect; nearly all actives have a fitted effect of over 65% in size
HepG2 tox-2: counter-screen for TGF-b inhibitors: cytotoxicity in HepG2 cells | HepG2 CAGA-GFP viability, ATP luminescence, 18 h; cells stimulated with TGF-beta, 500 pg/mL | Potency, µM (doses to about 46.1 µM), without a hit: at the highest dose activity, negative = cytotoxicity, usual class: inhibitors | 27% of 1,600 active | shares compounds with TGFb inhibitor; note: % is set by controls: 0 for no effect and ±100 for the full control effect; nearly all actives have a fitted effect of over 70% in size
CCL64 TGFb inh: TGF-b inhibition, CCL64 orthogonal assay. shares compounds with TGFb inhibitor. AID 720536. Potency, µM (top dose mostly 46.1 µM), for the others: at the top dose activity, negative = inhibition, most hits filed as inhibitors. CCL64 CAGA-GFP reporter, TGF-b stimulated, GFP fluorescence, 18 h. 41% of 1,600 active; note: nearly all actives have a fitted effect of over 65% in size
COP TGFb inh: TGF-b inhibition validated with COP promoter. Potency, µM (series often up to 46.1 µM), for the others: at the highest dose activity, negative = inhibition, most hits filed as inhibitors. 3% of 1,600 active. HepG2 COP-GFP TGF-b reporter, GFP fluorescence, 18 h; cells stimulated by added recombinant TGF-beta. shares compounds with TGFb inhibitor. AID 720537; note: nearly all actives have a fitted effect of over 70% in size
An asterisk follows results filed as active; i = inactive; u = inconclusive; x = not tested or not shown. Shown are actives, neighbours in structure and some others; about 5.9% of the full set was active somewhere. Calls come from the whole dose curve; as a rule, active = well fitted curve in the direction sought with a large enough effect; inconclusive = small, poorly fitted or top-dose-only effect, or another doubt; inactive = no such curve, though single readings can be large; an effect the other way counts as inactive or inconclusive. Potency is the fitted concentration of half-maximal effect.

SMILES	HepG2 tox-1	KB-3-1 tox	ATXN2 expr inh	S2 tox	TGFb inhibitor	KB-V1 MDR tox	TGFb CAGA inh	HepG2 tox-2	CCL64 TGFb inh	COP TGFb inh
Oc1ccc(C[C@H]2CNC(=S)N2CC2CCCN2C[C@H](Cc2ccccc2)N2C[C@H](Cc3ccc(O)cc3)N(CCc3ccccc3)C2=S)cc1 (stereo partly drawn)	2%	u	u	u	7.9µM*	u	5.8µM*	u	9.2µM*	62%
COc1ccc(/C=N/Nc2nc3ccccc3[nH]2)cc1OC	-24%	i	45%	i	-28%	u	x	x	x	x
Cc1ccccc1C(=O)Nc1ccc2nc(SCC(=O)N3CCc4ccccc43)sc2c1	0%	i	4%	i	-9%	i	x	x	x	x
O=C(NCC1CCC2(CCN(Cc3cccc4cccnc34)CC2)O1)c1ccco1 (stereo not drawn)	x	x	x	i	x	x	x	x	x	x
COc1ccc(C(NC(=O)CN2C(=O)NC3(CCc4ccccc43)C2=O)c2ccccc2)cc1 (stereo not drawn)	-9%	i	x	u	u	i	u	-13%	-23%	-10%
CCCCc1nnc(NC(=O)C2CC(=O)N(c3ccc4c(c3)OCCO4)C2)s1 (stereo not drawn)	3%	i	-18%	i	-7%	i	x	x	x	x
COc1ccc2nc(NC(=O)c3ccc([N+](=O)[O-])o3)sc2c1	-29%	18µM*	21%	u	8.9µM*	u	2.3µM*	21µM*	12µM*	22%
Cc1cc(C)cc(NC(=O)C2CC23CCN(Cc2ccc4ncccc4c2)CC3)c1 (stereo not drawn)	x	x	x	i	x	x	x	x	x	x
O=C1Cc2cc(Cl)ccc2N1	x	x	0%	i	x	x	x	x	x	x
Cc1ccc(S(=O)(=O)Nc2ccc(C(=O)Nc3cc(C)on3)cc2)cc1	-2%	i	3%	i	20%	i	x	x	x	x
Cc1nc(Nc2nc(CSc3nc4ccccc4[nH]3)cc(=O)[nH]2)nc2ccccc12	-16%	u	-4%	u	18µM*	i	5.2µM*	4.1µM*	6.5µM*	38%
COCCOC(=O)c1[nH]c2c(c1C)C(=O)C(C(=O)OC)C(C)C2 (stereo not drawn)	-15%	i	29%	i	13%	i	x	x	x	x
O=C(Nc1cccc(S(=O)(=O)Nc2ccccc2Cl)c1)c1ccc(Cl)nc1	-29%	5.2µM*	-22%	i	13µM*	2.6µM*	8.2µM*	-15%	-2%	10%
Cc1cc(Cl)ccc1N=c1ssnc1Cl	-23%	u	-21%	i	7.9µM*	i	23µM*	u	u	4%
Nc1ncnc2c1ncn2C1C=C(CO)C(O)C1O (stereo not drawn)	10µM*	8.2µM*	u	u	8.9µM*	u	u	0.13µM*	u	25%
